The campaign covered roughly 350,000 compounds. About 7,000 (2%) were called active. No stated cut-off is given here; in the data, active means activation above about 40%; inconclusive means no clear call, values can overlap the other calls; inactive means below that. Many of the other results were omitted from the sample, so actives are more common in it than they were.
Assay: raisers of Bmi1 knock-in reporter signal – mouse ES cells, Bmi1 luciferase knock-in, single point, esBAF inhibitor project, primary screen (AID 602393);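 further: 0% = median of the plate's neutral control wells and 100% = double that signal; a rise in the Bmi1 reporter signal indicates esBAF inhibition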
Settings: 24 h, at 12.5 µM, hits give high values, 100% = twice the neutral-well signal

Reporter increase, active:
Clc1ccc(-c2csc(-c3ccncc3)n2)cc1 51.5%
O=S(=O)(Nc1ccc2nc(N3CCOCC3)sc2c1)c1ccccc1 73%
COc1ccc(NC(=O)Nc2ccc3nsnc3c2)cc1 100%
Cc1ccc2nc(N3C(=O)C(O)=C(C(=O)c4ccco4)C3c3cccc(O)c3)sc2c1 (stereo unspecified) 43.5%
Cc1cc(NC(=O)COc2ccccc2C#N)no1 70%
O=C(Nc1cc(F)ccc1F)c1ccc2c(=O)n3c(nc2c1)CCC3 54.2%
COc1cc(NC(=O)CCNC(=O)Cn2ccc3ccccc3c2=O)cc(OC)c1OC 52.2%
Brc1ccccc1C1N=C(c2ccccc2)NO1 (stereo unspecified) 54.3%
CC(=O)Nc1ccc(/C=N/NC(=O)c2cccs2)cc1 48.3%
CCc1cc2c(=O)c(-c3ccon3)c(N)oc2cc1OC 50.4%
COc1ccc(-n2nc(C(=O)NCC(=O)N3CCCCCC3)c3ccccc3c2=O)cc1Cl 47.6%
COc1ccc(NC(=O)N(C)C[C@H]2OCCCC[C@@H](C)Oc3ccc(NC(=O)Nc4ccc5c(c4)OCO5)cc3C(=O)N([C@H](C)CO)C[C@@H]2C)cc1 49.3%
CCc1cc(C(=O)Nc2nnc(C3CC3)s2)sc1C 53.3%
O=C(NCc1ccco1)c1sc2cccc(F)c2c1Cl 44%
COc1ccccc1Nc1ncc(C(C)=O)c(C)n1 43.9%
CN1/C(=C\C(=O)c2cccnc2Cl)C(C)(C)c2ccccc21 48.4%
CC(Cc1cccs1)NC(=O)c1cccc(Cl)c1 (stereo unspecified) 59.9%
O=C(OCC(=O)N1CCCCCC1)c1cccc(Cl)c1Cl 46.9%

Reporter increase, inactive:
O=C(c1ccco1)N1CCN(C(=S)Nc2cc(F)cc(F)c2)CC1 7.97%
Cc1nn(C(C)C(=O)NCCC2=CCCCC2)c(=O)c2nn(-c3ccccc3)c(C)c12 (stereo unspecified) 21%
Cc1ccc(NC(=S)Nc2ccc(F)cc2)cc1 9.65%
Cc1noc(C)c1S(=O)(=O)Nc1ccc2c(c1)C(=O)N([C@@H](C)CO)C[C@@H](C)[C@@H](CN(C)Cc1ccccc1)OCCCC[C@H](C)O2 -1.71%
Cc1csc(NC(=O)C2=COCCO2)n1 39.3%
O=C(Cc1ccccc1)N1C[C@@H]2[C@H](c3ccccc31)[C@@H](CO)N2C(=O)Nc1ccc(F)cc1 -2.51%
Cc1ccc(S(=O)(=O)Nc2cccc3c2O[C@@H](CN(C)C(=O)Nc2ccccc2)[C@H](C)CN([C@@H](C)CO)C3=O)cc1 -4.19%
CO[C@@H]1CN(C)C(=O)c2cc(NC(=O)Nc3cccc(Cl)c3)ccc2OC[C@@H](C)N(C)C[C@@H]1C -1.87%
C[C@@H]1CN([C@@H](C)CO)S(=O)(=O)c2ccc(C#Cc3cccnc3)cc2O[C@@H]1CN(C)C -4.81%
Cc1nc2ccc(C(=O)N/N=C/c3ccc(O)cc3)cc2[nH]1 -6.33%
Cc1nn(-c2ccccc2)c(CC(C)(C)C(=O)O)c1C(=O)O -1.54%
C/C=C/c1ccc([C@H]2[C@@H](C#N)N(C(=O)CN3CCOCC3)[C@@H]2CO)cc1 -3.67%
C[C@@H]1CN([C@H](C)CO)S(=O)(=O)c2ccc(C#CC3CCCC3)cc2O[C@@H]1CN(C)Cc1ccccc1C(=O)O -3.9%
O=C(CSCc1ccc(Cl)cc1)N1CCN(Cc2ccc3c(c2)OCO3)CC1 -7.9%
Cc1cc(NC(=O)c2cc3ccccc3o2)no1 20.5%
O=C(NCC[C@@H]1CC[C@@H](NC(=O)Nc2cc(F)ccc2F)[C@H](CO)O1)Nc1ccc(Cl)cc1 38.7%
CC(OC(=O)c1c(F)cccc1F)C(=O)NCCC1=CCCCC1 (stereo unspecified) -1.99%
CCCN(C)C[C@@H]1Oc2cc(C#Cc3ccc(F)cc3)ccc2S(=O)(=O)N([C@H](C)CO)C[C@H]1C -2.93%
C[C@H]1CN([C@@H](C)CO)C(=O)c2cc(C3=CCCC3)cnc2O[C@H]1CN(C)C(=O)Nc1ccc(F)cc1 -1.8%
COc1ccc(S(=O)(=O)N(C)C[C@H]2OCCCC[C@H](C)Oc3ccc(NC(=O)Nc4ccc(F)cc4)cc3C(=O)N([C@@H](C)CO)C[C@H]2C)cc1 0.828%
CCCC(=O)Nc1ccc2c(c1)C(=O)N(C)C[C@H](OC)[C@H](C)CN(CCc1ccccc1)[C@H](C)CO2 -0.112%
C[C@@H]1CN([C@@H](C)CO)S(=O)(=O)c2ccc(C#Cc3ccccc3F)cc2O[C@H]1CN(C)C(=O)c1ccc2c(c1)OCO2 0.756%
CC(C)NC(=O)N[C@H]1C=C[C@H](CC(=O)NCCN2CCCC2)O[C@@H]1CO -2.39%
CCNC(=O)C[C@@H]1CC[C@H](NC(=O)C2CCC2)[C@@H](CO)O1 4.25%
O=C(COc1ccccc1Cl)N1CCCCCCC1 5.02%
CCOC(=O)c1[nH]c(C)c(C(=O)OCC(=O)N2c3ccccc3CC2C)c1C (stereo unspecified) -0.495%
CCCN1[C@H](C(=O)NCC)[C@@H](CO)[C@@H]2Cn3c(ccc(C4=CCCC4)c3=O)[C@@H]21 -2.59%
COc1cccc(C(=O)Nc2cccnc2)c1OC 0.381%
COc1ccc(Cc2nnc(NC(=O)Cc3cccs3)s2)cc1 -12.5%
CCN(CC(=O)NCCc1ccccc1)S(=O)(=O)c1ccc(C)cc1 -2.78%
O=C(C[C@H]1C[C@@H]2c3cc(NC(=O)C4CCC4)ccc3O[C@@H]2[C@@H](CO)O1)NCCN1CCCCC1 -1.5%
CO[C@@H]1CN(C)C(=O)c2ccc(NS(C)(=O)=O)cc2OC[C@@H](C)N(CC2CC2)C[C@@H]1C 1.93%
O=C(C[C@H]1CC[C@@H](NC(=O)Nc2ccc(C(F)(F)F)cc2)[C@H](CO)O1)NCc1cc(F)cc(F)c1 2.19%
COc1cccc(-c2ccc3c(c2)O[C@@H](CN(C)Cc2ccncc2)[C@H](C)CN([C@H](C)CO)S3(=O)=O)c1 0.833%
CCOC(=O)c1c(-c2ccc(-c3ccccc3)cc2)csc1NC(=O)CCC(=O)O -6.99%
COc1ccccc1-c1cnc2c(c1)C(=O)N([C@H](C)CO)C[C@H](C)[C@@H](CN(C)C(=O)CC1CC1)O2 -6.49%
COc1cc(C(O)c2nc(-c3cccc(C(=O)O)c3)cs2)ccc1F (stereo unspecified) 4.68%
Cc1ccccc1S(=O)(=O)NCC[C@@H]1CC[C@H](NC(=O)C2CCCCC2)[C@@H](CO)O1 4.09%
CC(=O)N(C)C[C@@H]1Oc2cc(-c3cccnc3)ccc2S(=O)(=O)N([C@H](C)CO)C[C@H]1C 2.38%
CCOc1ccc(C(=O)Nc2ccc(CN3CCOCC3)cc2)cc1Cl 9.32%
Cc1ccc(-c2ccc3c(c2)O[C@H](CN(C)C(=O)Nc2ccccc2)[C@@H](C)CN([C@@H](C)CO)S3(=O)=O)cc1 -1.56%
C[C@@H]1CCCCO[C@@H](CN(C)C(=O)NC2CCCCC2)[C@H](C)CN([C@@H](C)CO)C(=O)c2cc(NC(=O)Nc3ccc(F)cc3)ccc2O1 3.77%
Nc1nc(COC(=O)CCC(=O)c2ccc(Cl)cc2)nc(Nc2ccccc2)n1 -2.01%
COc1cccc(C(NC(C)=O)c2nc(-c3cnc4ccccc4c3)cs2)c1 (stereo unspecified) -2.81%
O=C(Nc1ccc(OCCO)cc1)c1csc([C@H]2C[C@H](O)[C@@H](CO)O2)n1 0.832%
CO[C@H]1CN(C)C(=O)c2ccc(NC(=O)Nc3ccc4c(c3)OCO4)cc2OC[C@H](C)NC[C@H]1C 37%
COc1ccc(CN(C)C[C@H]2OCCCC[C@@H](C)Oc3ccc(NS(C)(=O)=O)cc3C(=O)N([C@@H](C)CO)C[C@H]2C)cc1 -3.35%
Cc1cccc(C(=O)N[C@H](C(=O)NCc2cccs2)C(C)C)c1 -4.58%
O=C(CCN1CCCCC1)N[C@@H]1C=C[C@@H](CC(=O)N2CCC(Cc3ccccc3)CC2)O[C@H]1CO 9.59%
COc1ccc(CNC(=O)[C@H](Cc2c[nH]c3ccccc23)NC(C)=O)cc1OC 3.18%
CC(C)c1nc2cc(C(=O)NC(C)c3cnn(C)c3)ccc2o1 (stereo unspecified) 3.1%
O=C(NNC(=O)c1ccco1)Nc1ccccc1 0.317%
COc1cccc(S(=O)(=O)Nc2ccc3c(c2)[C@@H]2C[C@@H](CC(=O)NC4CCCCC4)O[C@H](CO)[C@@H]2O3)c1 9.31%
COc1ccc(NC(=O)N(C)C[C@@H]2OCCCC[C@H](C)Oc3ccc(NS(=O)(=O)c4c(C)noc4C)cc3C(=O)N([C@@H](C)CO)C[C@@H]2C)cc1 10.5%
c1ccc(-c2csc(N3CCc4ccccc4C3)n2)cc1 21.9%
Cn1cccc1C(=O)N1CCc2ccccc2C1 28.8%
CO[C@@H]1CN(C)C(=O)c2cc(NS(C)(=O)=O)ccc2OC[C@H](C)N(C(=O)C2CC2)C[C@@H]1C 0.928%
COC(=O)CNC(=O)c1ccccc1[N+](=O)[O-] -1.18%
COc1ccc(C2CC(c3cccc(OC)c3)=NN2c2ccc(S(N)(=O)=O)cc2)cc1 (stereo unspecified) 4.76%
CC(C)NC(=O)N(C)C[C@H]1Oc2c(NC(=O)c3ccncc3)cccc2C(=O)N([C@@H](C)CO)C[C@H]1C 1.56%
COc1ccc(-c2cc(C(=O)NCCCN3CCOCC3)no2)cc1 -13.5%
COc1ccccc1C(=O)Nc1ccc2c(c1)C(=O)N(C)C[C@@H](OC)[C@@H](C)CN(CC1CC1)[C@@H](C)CO2 2.64%
O=C(Cc1ccccc1)Nc1ccc(C(=O)Nc2ccccc2C(=O)O)cc1 -1.37%

From PubChem BioAssay AID602393 (Broad Institute, 2012)
